Seven compounds from PubChem BioAssay (NCATS) can be followed below.

In experiment [1] the target is Lysosomal acid glucosylceramidase (Homo sapiens) (UniProt P04062). Kind of experiment: Glucocerebrosidase-p2 (AID 348; in the data active = potency below about 10 µM; also: potency is read from the fitted curve at half-maximal effect). The conditions noted are these: purified GBA, blue fluorogenic substrate, 40 min. In short, it runs like this: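 Compounds titrated from 0.6 nM upwards against 0.2 nM enzyme in pH 5.9 citric acid/KH2PO4, taurocholate, tween-20; blue fluorogenic substrate 80 uM, 40 min room temperature, stopped and read Ex 365/Em 440 for AC50.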

In experiment [2] the target is Cytochrome P450 1A2 (Homo sapiens) (UniProt P05177). The experiment can be described thus: p450-cyp1a2 (AID 410). Also: potency is read from the fitted curve at half-maximal effect. The note with it: recombinant CYP1A2, luciferin-ME demethylation, luminescence; series mostly up to 57 µM. In short, it runs like this:
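20nM CYP1A2 with 100uM Luciferin-ME (at Km) in 100mM KPO4; compound preincubated 10 min, NADPH regeneration added, 60 min at room temperature. Luciferin quantified by luminescence after detection reagent; normalized to 57 uM furafylline.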

The target of experiment [3] is Glucocorticoid receptor (Homo sapiens) (UniProt P04150). Kind of experiment: GR-GFP Redistribution (AID 450;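 active = compounds whose dose series gives a full or clear partial fitted curve of increased nuclear translocation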; also: potency is read from the fitted curve at half-maximal effect). The note with it: U2OS GR-GFP nuclear translocation, laser cytometry, 2 h.
Experiment [4] shares this target. Kind of experiment: GR-EFC Redistribution (AID 451). Also: potency is read from the fitted curve at half-maximal effect. The note with it: CHO-K1 GR-EFC translocation, beta-gal luminescence, 2 h. In short, it runs like this:
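CHO-K1 cells expressing nuclear EA and GR-ED fragments of b-gal; compounds titrated up to 46 uM final, 2 h at 37 C. GR nuclear translocation read as complemented b-gal luminescence after 1 h RT detection.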

For experiment [5], the target named is Mitogen-activated protein kinase 10 (Mus musculus) (UniProt Q61831). Kind of experiment: JNK3 AlphaScreen Assay (AID 530; active = well fitted curve in either direction with a large enough effect, not every such curve was filed as active;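 also: kinase came from lysate of stimulated human HepG2 cells; signal reports phosphorylation of biotinylated GST-cJun 1-79 at Ser73 with 10 µM ATP; % is scaled to controls: 0 for no effect and ±100 for the full control effect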). The note with it: JNK3 lysate, c-Jun phosphorylation; series mostly up to 57.1 µM. In short, it runs like this: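 Pre-activated (IL-1β/TNFα) JNK3 in HepG2 lysates phosphorylates biotin-GST-cJun(1-79), 10 uM ATP; anti-phospho-cJun(Ser73) AlphaScreen read at room temperature, pH 7.6 Tris buffer. Compounds pre-incubated 15 min as titrations.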
A general note: Bead proximity is the source of the signal in Alpha formats.

Experiment [6] deals with 3',5'-cyclic-AMP phosphodiesterase 4B (Homo sapiens) (UniProt Q07343). Kind of experiment: qHTS Assay for Inhibitors of PDE-IV (AID 607; active = well fitted activation curve with a large enough effect in the main read-out, with a control signal flat, not every such curve was filed as active; also: % of control where 0% means no effect). The conditions noted are these: HEK293 ACTOne CNG channel cells, membrane potential fluorescence; series mostly up to 22.9 µM. In short, it runs like this: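 HEK293 ACTOne cells with CNG channel (1000/well), endogenous PDE4; membrane potential dye, compounds up to 22.9 uM final. Fluorescence Ex 535/Em 590; RO 20-1724 (100 uM final) as reference.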

Experiment [7] concerns the target Cytochrome P450 3A4 (Homo sapiens) (UniProt P08684). Kind of experiment: qHTS Assay for Activators of Cytochrome P450 3A4 (AID 885; active = well fitted curve in the direction sought with a large enough effect; an effect the other way counts as inactive or inconclusive; also: nearly all actives have a fitted effect of over 65% in size). The conditions noted are these: recombinant CYP3A4, Luciferin-PPXE luminescence, 60 min; series mostly up to 57.1 µM. In short, it runs like this: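 Human CYP3A4 (20 nM) with Luciferin-PPXE at 25 uM (its KM) in 200 mM KPO4; 10 min compound preincubation, then NADPH regeneration and 60 min reaction at RT. Luciferin read by luminescence; normalized to 57 uM ketoconazole full inhibition.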
A general note: qHTS replaces the single test concentration by a dilution series.

Experiment [8] can be described thus: qHTS Assay for Identification of Small Molecule Agonists for Hypoxia Response Element Signaling Pathway (AID 914; active = well fitted activation curve with a large enough effect in the signal ratio, with a control signal flat, not every such curve was filed as active; the % refers to the signal ratio; also: potency is read from the fitted curve at half-maximal effect). The note with it: ME-180 HRE-bla reporter, beta-lactamase ratio, CoCl2, 17 h; activation: stronger effect = higher value. In short, it runs like this: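 Cells were plated overnight, pin-dosed with compound in a titration series, co-stimulated with EC50 CoCl2 and incubated 17 hours at 37 degrees Celsius. CCF4 substrate was then loaded, and AC50 values came from the 460nm/530nm ratio.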

A short description of experiment [9]: qHTS Assay for Lipid Storage Modulators (AID 1519). The note with it: Drosophila S3 cells, BODIPY lipid droplet/cell ratio, laser cytometry, cells loaded with oleic acid; for activity change, negative = inhibition: at 57.5 µM (top of the series). In short, it runs like this: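 Cells seeded at 5,000 per well were treated with compounds over a concentration series and loaded with oleic acid (400 uM, as added). Lipid droplet fluorescence (488 nm excitation, 500-530 nm channel) was read by laser-scanning cytometry and normalized to 20 uM Triacsin C.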

A short description of experiment [10]: Primary qHTS for small molecule stabilizers of the endoplasmic reticulum resident proteome: Secreted ER Calcium Modulated Protein (SERCaMP) assay (AID 1508630; active = well fitted curve in the direction sought with a large enough effect; an effect the other way counts as inactive or inconclusive; also: % is scaled to controls: 0 for no effect and ±100 for the full control effect). The note with it: SH-SY5Y GLuc-SERCaMP (Gaussia luciferase released on ER calcium loss) secretion, thapsigargin, luminescence; series mostly up to 38.4 µM. In short, it runs like this: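 GLuc-SERCaMP-expressing SH-SY5Y cells, pretreated 16 h with compound, are challenged with thapsigargin to empty ER calcium stores; after 4 h, coelenterazine is added directly to the medium and luminescence is imaged.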

The nature of experiment [11]: AP1 Signaling Pathway (AID 357; active = well fitted curve in either direction with a large enough effect, not every such curve was filed as active; also: % is scaled to controls: 0 for no effect and ±100 for the full control effect). The conditions noted are these: ME-180 AP-1-bla reporter, EGF-induced, beta-lactamase ratio, 5 h; at 7.69 µM (top of the series) unless noted. In a few lines: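 Modulation of EGF-driven AP-1 transcription was assessed with a beta-lactamase reporter in ME-180 cells. Compound and EC50 EGF were co-incubated 5 hours at 37 °C before 2.5-hour CCF4 loading at room temperature and dual-emission reading.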

The nature of experiment [12]: Stat Signaling Pathway (AID 446; active = well fitted curve in either direction with a large enough effect, not every such curve was filed as active;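 also: ME-180 cervical cancer cells given 40 pM IL-6 alongside compound; SIE-controlled beta-lactamase reporter measured as 460/530 nm FRET emission ratio; % is scaled to controls: 0 for no effect and ±100 for the full control effect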). The note with it: ME-180 SIE beta-lactamase reporter, IL-6 stimulated, 5 h; at 7.69 µM (top of the series) unless noted. In short, it runs like this: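 ME-180 cells carrying a SIE-driven beta-lactamase reporter are stimulated with 40 pM IL-6 for 5 h at 37C in the presence of compound. The 460/530 nm FRET substrate ratio is read after 2.5 h at RT. Data are normalised to 300 pM IL-6 and to 125 nM JAK inhibitor controls.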

Experiment [13] addresses Cytochrome P450 3A4 (Homo sapiens) (UniProt P08684). The experiment can be described thus: qHTS Assay for Inhibitors and Substrates of Cytochrome P450 3A4 (AID 884; active = well fitted curve in the direction sought with a large enough effect; an effect the other way counts as inactive or inconclusive; also: potency is read from the fitted curve at half-maximal effect; nearly all actives have a fitted effect of over 50% in size). The note with it: recombinant CYP3A4, Luciferin-PPXE luminescence; series mostly up to 57.1 µM. In short, it runs like this:
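20 nM human CYP3A4 with 25 uM Luciferin-PPXE (at KM) in 200 mM KPO4, preincubated 10 min with compound; NADPH regeneration started a 60 min RT reaction. Luciferin detected by luminescence, normalized to 57 uM ketoconazole as full inhibition.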

Experiment [14] in a line: NFAT Signaling Pathway (AID 444; active = well fitted curve in either direction with a large enough effect, not every such curve was filed as active). The note with it: Jurkat NFAT-bla M1, carbachol, beta-lactamase ratio, 5 h; at 7.69 µM (top of the series) unless noted. In short, it runs like this: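 Jurkat cells with NFAT-driven β-lactamase reporter and co-expressed M1 receptor, stimulated with carbachol (final 1 uM, ~EC50), compound titration, 5 h at 37 °C. CCF4 loaded 1 h at RT; 460/530 nm ratio gave %activity and AC50.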

Experiment [15] in a line: Confirmation and Secondary Assay for Modulators of Hemoglobin Beta Chain Splicing at IVS2 654 locus (AID 910; active = well fitted curve in the direction sought with a large enough effect; an effect the other way counts as inactive or inconclusive;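 also: HeLa cells stably carrying EGFP split by mutant beta-globin IVS2-654 intron; % of control where 0% means no effect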). The note with it: HeLa EGFP-654 splicing reporter, GFP fluorescence, 48 h; series mostly up to 38.3 µM. In a few lines: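 HeLa cells stably expressing EGFP interrupted by β-globin IVS2-654 intron, seeded overnight in Opti-MEM/2% FCS, then treated 2 days at 37 °C. Restored splicing read as total peak GFP intensity per well by laser scanning cytometry (488 nm excitation, 500–520 nm emission); 500 nM antisense PNA as control.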

Experiment [16] is described as follows: Confirmation and Secondary Assay for Modulators of Hemoglobin Beta Chain Splicing at IVS2 705 locus (AID 930; active = well fitted curve in the direction sought with a large enough effect; an effect the other way counts as inactive or inconclusive;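 also: HeLa cells stably expressing the EGFP-705 splicing reporter; % of control where 0% means no effect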). The note with it: HeLa EGFP-705 splicing reporter, GFP fluorescence, 48 h; series mostly up to 38.3 µM. In short, it runs like this: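 Splice-correction reporter: EGFP cDNA split by beta-globin intron 2 bearing the 705 mutation, stably in HeLa. Compound incubation 2 days, 37C; fluorescent objects 5-250 µm summed per well.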

The mark [17] stands for this setting: measured here: cell count channel max response.
Where [18] appears, read: measured here: lipid channel max response.

Records with an inconclusive call do not appear. Calls of active or inactive are those of the source. Unless noted, calls follow the shape of the full dose curve. Some results are limits rather than exact numbers.

Cytochrome P450 1A2 (Homo sapiens), sequence (P05177 whole entry, looked up): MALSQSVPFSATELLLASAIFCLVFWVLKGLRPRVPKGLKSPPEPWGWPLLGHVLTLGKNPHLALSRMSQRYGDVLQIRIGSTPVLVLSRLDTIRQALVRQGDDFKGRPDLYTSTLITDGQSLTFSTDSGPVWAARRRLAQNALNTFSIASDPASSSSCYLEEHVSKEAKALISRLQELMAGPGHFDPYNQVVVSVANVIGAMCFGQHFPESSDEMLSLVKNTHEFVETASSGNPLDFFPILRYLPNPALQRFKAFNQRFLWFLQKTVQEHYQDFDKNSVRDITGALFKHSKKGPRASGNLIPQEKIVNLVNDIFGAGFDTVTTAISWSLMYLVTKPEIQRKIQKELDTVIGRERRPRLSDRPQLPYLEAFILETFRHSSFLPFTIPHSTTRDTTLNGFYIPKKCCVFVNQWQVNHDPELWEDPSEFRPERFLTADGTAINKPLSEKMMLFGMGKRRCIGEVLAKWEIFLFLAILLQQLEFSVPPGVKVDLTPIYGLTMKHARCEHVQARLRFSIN
Glucocorticoid receptor (Homo sapiens), sequence (P04150 whole entry, looked up): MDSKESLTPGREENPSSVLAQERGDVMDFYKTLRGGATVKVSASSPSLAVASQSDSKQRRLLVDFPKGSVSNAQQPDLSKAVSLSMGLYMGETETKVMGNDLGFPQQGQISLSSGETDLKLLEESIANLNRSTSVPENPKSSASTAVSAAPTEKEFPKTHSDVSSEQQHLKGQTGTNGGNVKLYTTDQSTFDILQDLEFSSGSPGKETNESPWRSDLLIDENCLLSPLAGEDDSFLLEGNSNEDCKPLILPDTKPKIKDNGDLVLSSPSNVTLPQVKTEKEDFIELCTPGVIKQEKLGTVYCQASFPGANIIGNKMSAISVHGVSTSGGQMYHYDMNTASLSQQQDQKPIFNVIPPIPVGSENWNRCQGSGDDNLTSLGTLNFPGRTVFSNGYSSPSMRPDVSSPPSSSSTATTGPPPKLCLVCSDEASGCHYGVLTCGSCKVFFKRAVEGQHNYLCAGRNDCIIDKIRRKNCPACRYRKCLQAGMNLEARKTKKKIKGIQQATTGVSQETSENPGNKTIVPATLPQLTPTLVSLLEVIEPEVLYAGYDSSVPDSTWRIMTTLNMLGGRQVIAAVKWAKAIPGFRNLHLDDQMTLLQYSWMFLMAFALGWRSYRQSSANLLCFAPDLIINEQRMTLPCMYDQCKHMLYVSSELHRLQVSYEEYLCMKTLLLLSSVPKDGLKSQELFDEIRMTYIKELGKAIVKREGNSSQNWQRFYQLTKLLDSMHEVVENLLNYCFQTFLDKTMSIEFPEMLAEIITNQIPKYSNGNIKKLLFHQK
Cytochrome P450 3A4 (Homo sapiens), sequence (P08684 whole entry, looked up): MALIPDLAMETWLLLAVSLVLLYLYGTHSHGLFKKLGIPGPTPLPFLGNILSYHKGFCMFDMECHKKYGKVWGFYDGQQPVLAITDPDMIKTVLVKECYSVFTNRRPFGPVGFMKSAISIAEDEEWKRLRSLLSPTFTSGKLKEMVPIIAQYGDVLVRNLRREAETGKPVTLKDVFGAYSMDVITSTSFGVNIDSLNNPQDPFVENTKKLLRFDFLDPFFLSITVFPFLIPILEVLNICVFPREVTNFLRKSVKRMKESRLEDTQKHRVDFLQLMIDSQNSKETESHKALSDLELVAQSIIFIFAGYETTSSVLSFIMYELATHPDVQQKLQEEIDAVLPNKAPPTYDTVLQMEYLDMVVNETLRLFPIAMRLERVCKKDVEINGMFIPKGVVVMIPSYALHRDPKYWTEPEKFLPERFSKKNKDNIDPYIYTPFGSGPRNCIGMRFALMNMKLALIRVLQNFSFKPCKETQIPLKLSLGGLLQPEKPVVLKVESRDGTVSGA
3',5'-cyclic-AMP phosphodiesterase 4B (Homo sapiens), sequence (Q07343 whole entry, looked up): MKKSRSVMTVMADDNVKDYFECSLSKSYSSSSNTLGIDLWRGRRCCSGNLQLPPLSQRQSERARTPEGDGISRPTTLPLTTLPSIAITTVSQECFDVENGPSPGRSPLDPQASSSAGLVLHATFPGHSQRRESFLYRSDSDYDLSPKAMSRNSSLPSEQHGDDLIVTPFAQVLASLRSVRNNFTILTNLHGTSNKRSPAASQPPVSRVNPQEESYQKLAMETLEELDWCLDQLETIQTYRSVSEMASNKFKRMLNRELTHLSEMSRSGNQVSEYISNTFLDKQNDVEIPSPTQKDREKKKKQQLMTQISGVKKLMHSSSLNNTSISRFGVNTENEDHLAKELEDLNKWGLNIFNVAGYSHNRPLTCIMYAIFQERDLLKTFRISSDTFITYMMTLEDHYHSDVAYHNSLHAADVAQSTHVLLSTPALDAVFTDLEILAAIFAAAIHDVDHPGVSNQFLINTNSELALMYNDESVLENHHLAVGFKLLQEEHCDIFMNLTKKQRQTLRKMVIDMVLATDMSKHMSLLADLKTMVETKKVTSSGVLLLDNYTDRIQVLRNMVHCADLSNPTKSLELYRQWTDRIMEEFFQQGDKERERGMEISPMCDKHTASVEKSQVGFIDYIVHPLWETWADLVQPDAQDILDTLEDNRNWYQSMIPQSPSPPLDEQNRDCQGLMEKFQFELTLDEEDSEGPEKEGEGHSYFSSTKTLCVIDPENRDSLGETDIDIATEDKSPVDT
Lysosomal acid glucosylceramidase (Homo sapiens), sequence (P04062 whole entry, looked up): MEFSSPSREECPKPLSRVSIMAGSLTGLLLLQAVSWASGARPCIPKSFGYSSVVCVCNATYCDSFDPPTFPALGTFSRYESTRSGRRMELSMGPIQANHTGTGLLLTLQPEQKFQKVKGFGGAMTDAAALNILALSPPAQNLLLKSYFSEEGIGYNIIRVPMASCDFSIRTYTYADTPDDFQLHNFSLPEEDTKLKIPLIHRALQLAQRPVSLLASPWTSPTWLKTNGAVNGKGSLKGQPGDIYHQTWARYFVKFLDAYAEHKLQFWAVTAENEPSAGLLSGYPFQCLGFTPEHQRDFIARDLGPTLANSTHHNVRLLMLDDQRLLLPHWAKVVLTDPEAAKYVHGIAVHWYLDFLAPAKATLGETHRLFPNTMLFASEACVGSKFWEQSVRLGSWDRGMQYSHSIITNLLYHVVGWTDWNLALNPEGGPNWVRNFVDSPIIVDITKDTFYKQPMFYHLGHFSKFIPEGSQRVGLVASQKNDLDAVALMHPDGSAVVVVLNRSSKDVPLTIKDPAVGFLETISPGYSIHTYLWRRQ

Regarding `COc1ccc(-c2nc3cnc(N4CCNCC4)nc3n(CCC#N)c2=O)cc1`, the Potency in experiment [1] is > 11.4 µM (inactive); in [2], 15.8 µM (active); in experiment [3], > 9.22 µM (inactive); in experiment [4], > 46 µM (inactive); in [8], 3.16 µM (active). Also, the Potency result in experiment [5], in experiment [6] and in [7] was “inactive” throughout. In experiment [9], the activity change, negative = inhibition was 4.58% (inactive). For the same compound, the results for the max response in experiment [9] (setting [17]) and in [9] (setting [18]) were 17% and 25%, respectively. The result in [10] was inactive.

As to `COCC(=O)N1CCC2(CCN(Cc3ccccc3)CC2)CC1`, the Potency in [1] was > 11.4 µM (inactive). Moreover, the values for the activity change, negative = inhibition in experiment [11] and in [9] were -10.9% (inactive) and 1.52% (inactive), respectively. Further, the activity, negative = inhibition in [12] is -3.84% (inactive). In addition, the Potency entry in [5] and in experiment [6] was “inactive” in each case. For the same compound, the figures for the max response in [9] (setting [17]) and in [9] (setting [18]) were 2.79% and 9.37%, respectively. For the same compound, the result in [10] was inactive.

Regarding `O=C(c1cnccn1)N1CCC2(CCCN(C(c3ccccc3)c3ccccc3)C2)CC1`, the Potency in [1] was > 11.4 µM (inactive); in experiment [2] it was 20 µM (active); in experiment [4], > 46 µM (inactive); in experiment [13] it was 1.58 µM (active). In [12], the activity, negative = inhibition was 14% (inactive). Moreover, the Potency result in experiment [5] and in [7] was “inactive” in each case. Further, the activity change, negative = inhibition in experiment [9] is 0.62% (inactive). The max response in [9] (setting [17]) was 6.86%; in experiment [9] (setting [18]), 7.68%. Also, the result in experiment [10] was inactive.

With `Cn1cccc1C(=O)N1CCC2(CCCN(C(=O)Nc3ccccc3)C2)CC1`, the Potency was > 11.4 µM (inactive) in experiment [1] and > 46 µM (inactive) in experiment [4]. The activity change, negative = inhibition was -22.5% (inactive) in [14] and 7.87% (inactive) in experiment [9]. In addition, the activity, negative = inhibition in [12] is 4.11% (inactive). Further, the Potency entry in [5] and in experiment [6] was “inactive” throughout. Moreover, the max response in [9] (setting [17]) came to 14.7%; in experiment [9] (setting [18]), 28.5%. Besides, the result in [10] was inactive.

As for `COc1ccc(-n2c(=O)c(-c3cccs3)nc3cnc(N4CCNCC4)nc32)cc1`, the Potency in [1] is > 11.4 µM (inactive); in [2], 5.01 µM (active); in experiment [3], > 9.22 µM (inactive); in [4], > 46 µM (inactive). Further, the Potency result in [5], in [6] and in [7] was “inactive” each time. In addition, the activity change, negative = inhibition in [9] is 2.69% (inactive). Moreover, the figures for the max response in experiment [9] (setting [17]) and in [9] (setting [18]) were 3.53% and 6.61%, respectively. The result in experiment [10] was inactive.

`COC(=O)N1CCC2(CCCN(C(=O)Nc3cccc(C#N)c3)C2)CC1`: the Potency in experiment [1] is > 11.4 µM (inactive); in [4], > 46 µM (inactive). Further, the activity change, negative = inhibition in experiment [11] is -0.449% (inactive); in experiment [9] it was 4.6% (inactive). The Potency result in [5], in experiment [6] and in experiment [7] was “inactive” each time. The max response in [9] (setting [17]) worked out at 16%; in experiment [9] (setting [18]), 23.7%. Besides, the result in experiment [10] was inactive.

As for `c1ccc(Nc2ncnc3ccc(-c4cccnc4)cc23)cc1`, the Potency in experiment [1] is > 11.4 µM (inactive); in experiment [2], 0.0794 µM (active); in experiment [3] it was > 46 µM (inactive); in experiment [4], > 46 µM (inactive); in experiment [13], 2.51 µM (active). Also, in experiment [12], the activity, negative = inhibition is 19.3% (inactive). In addition, the Potency entry in [5], in experiment [6], in experiment [7] and in [15] was “inactive” throughout. The result in [16] and in experiment [10] was inactive. Moreover, the activity change, negative = inhibition in experiment [9] is 7.8% (inactive). The figures for the max response in experiment [9] (setting [17]) and in [9] (setting [18]) were -20.7% and -13.8%, respectively.
